# Source: PubChem BioAssay
# Tau fluor cs – Counterscreen qHTS for Inhibitors of Tau Fibril Formation, Fluorescence Polarization; tau K18 P301L Alexa594 fluorescence, heparin fibrillization; Potency, µM (top dose mostly 57.7 µM); hit rate 0.93% among 280,000; AID 1463, 2008; further: nearly all actives have a fitted effect of over 55% in size
#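 Human K18 P301L tau (15 uM unlabeled plus 0.24 uM Alexa 594-labeled, final) in 100 mM sodium acetate pH 7 was mixed with compound and 20 uM heparin and incubated 6 hr at 37 C.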
# FBPA coupling cs – qHTS Assay for Inhibitors of Fructose-1,6-bisphosphate Aldolase from Giardia Lamblia: Coupling assay counterscreen; coupling enzyme system counterscreen, AmpLite Red fluorescence; activity change, negative = inhibition, % at 58.2 µM, hits read low; hit rate 0.67% among 290,000; in the data active means activity change below about -30%
#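 First, compound is pin-transferred into glyceraldehyde-3-phosphate coupling-enzyme reagent at 57.5 uM final and held 10 min at RT. Next, substrate, coupling system and AmpLite Red are added. After 20 min RT, fluorescence (525/598 nm) is read.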
# Tau fibril FP – qHTS for Inhibitors of Tau Fibril Formation, Fluorescence Polarization; K18 P301L tau heparin fibrillization, Alexa594 FP, 6 h; Potency, µM (titrated, usually from 57.7 µM), actives largely listed as inhibitors; hit rate 0.39% among 280,000; further: nearly all actives have a fitted effect of over 55% in size
# Target sequence (P10636 561-689 P618L limits assumed): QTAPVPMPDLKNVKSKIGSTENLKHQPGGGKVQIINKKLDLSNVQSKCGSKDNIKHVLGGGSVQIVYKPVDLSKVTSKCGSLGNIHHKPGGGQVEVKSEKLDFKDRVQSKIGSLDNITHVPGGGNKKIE
#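 FP of Alexa 594-tau after heparin (20 uM) induction. Substrate: human K18 P301L, 15 uM unlabeled, 0.24 uM labeled. Buffer 100 mM sodium acetate pH 7. 6 hr, 37 C.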
# Sfp PPTase inh – qHTS Assay for Inhibitors of Bacillus subtilis Sfp phosphopantetheinyl transferase (PPTase). hit rate 3.5% among 310,000. AID 1490, 2009. Potency, µM, usual class: inhibitors. Biochemical Sfp PPTase activity, qHTS;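 further: the enzyme is Sfp with the accession as filed and its product quenches rhodamine fluorescence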
#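 After 15 min at room temperature with compound, 15 nM Sfp received 5 uM rhodamine-CoA plus 12.5 uM BHQ-2-ybbR (50 mM Hepes pH 7.6, 10 mM MgCl2). Rate came from the fluorescence difference over 30 min, ex 525/em 598 nm.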
# Tau fibril ThT – qHTS for Inhibitors of Tau Fibril Formation, Thioflavin T Binding | Microtubule-associated protein tau (Homo sapiens), P10636 | recombinant tau K18 P301L, heparin-induced fibrillization, ThT fluorescence | Potency, µM (series often up to 57.4 µM), actives largely listed as inhibitors | hit rate 2.1% among 270,000 | AID 1460, 2008; further: nearly all actives have a fitted effect of over 55% in size
#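 Using a mix of unlabeled (15 uM) and Alexa 594-labeled (0.24 uM) tau K18 P301L, heparin-triggered fibrillization over 6 hr at 37 C was scored by ThT fluorescence.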
# Hits are given with their value; i = inactive; ? = inconclusive; nt = no result shown; ! = not confirmed by another sample; [ ] = remark or other dose. Compounds with a hit are over-represented: about 5.2% of the library has one in this group of screens. Unless noted, the call rests on the fitted dose curve; in most records, active means well fitted curve in the direction sought with a large enough effect; inconclusive means small, poorly fitted or top-dose-only effect, or another doubt; inactive means no such curve, though single readings can be large; an effect the other way counts as inactive or inconclusive.
SMILES,Tau fluor cs,FBPA coupling cs,Tau fibril FP,Sfp PPTase inh,Tau fibril ThT
CS(=O)(=O)N1CCN(c2ccc(NC(=O)C(c3ccccc3)c3ccccc3)cc2)CC1,?,i,i,i,i
O=C(O)c1ccc(N/C(=N\S(=O)(=O)c2ccc(Cl)cc2)c2ccccc2)cc1,i,i,i,i,i
Cc1ccc(SCc2[nH]nc3c2C(c2ccc(C)o2)C(C#N)=C(N)O3)cc1 (stereo not drawn),?,i,?,?,14.1µM
CC(C)(C)c1ccc(C(=O)Nc2onc3c2CCCC3)cc1,i,nt,i,nt,i
Cc1ccc(NNC(=O)Nc2ccc(Cl)cc2)nn1,i,i,?,8.9µM,nt
Cc1c(-c2ccccc2)nc(N)c(C#N)c1-c1ccco1,i,i,i,14µM,i
CCCCc1nc2c(c3c1C[C@H](C)OC3)CN(C(=O)N[C@H](C(=O)OC)C(C)C)CC2,i[11.6 µM],i,i[11.6 µM],i,i[11.5 µM]
Cc1ccc(-c2nc3ccccc3[nH]2)s1,i,i,i,50µM,i
CC(C)=CCC1=C(O)c2ccccc2C(=O)C1=O,?,-60.9,?,i,28.2µM
COc1cc(C2NC(=O)C(C#N)=C(S)N2c2ccc(C)cc2)ccc1OC(C)C (stereo not drawn),i,i,i,?,i
COc1ccc(-c2csc(-c3[nH]cnc3N)n2)cc1,15.8µM[quencher],i,i,i,11.2µM
Cc1cc(=O)[nH]c(N/N=C/c2cccs2)n1,i,i,i,i,i
Cc1ccc2nc(CSc3nnc(NC(=O)C(C)C)s3)cc(=O)n2c1,i,nt,i,nt,i
COc1ccc(C(=O)Nc2cc(OC)c(NC(=O)c3ccco3)cc2OC)cc1,?,-35.2,i,?,?
Cc1ccc(N2NC(C)(c3cccs3)NC2=S)cc1 (stereo not drawn),?,i,i,71µM,16µM
O=[N+]([O-])c1cc(S(=O)(=O)C(F)(F)F)ccc1Sc1nc2ccccc2[nH]1,13µM[quencher],i,i,i,25µM
Clc1ccc(Nc2nc(C3CC3)cs2)cc1,15.8µM[quencher],i,?,?,?
CCOc1ccccc1C(=O)N(Cc1cc(OC)c(OC)c(OC)c1)c1ccccn1,i,nt,i,nt,i
C=CCOc1cccc(C(=O)/C=C2/C(=O)Nc3ccccc32)c1,nt,i,nt,56µM,nt
CCn1cc(C(=O)NC(C)c2ccccc2)c(=O)c2cc(S(=O)(=O)N3CCc4ccccc4C3)ccc21 (stereo not drawn),i,nt,i,nt,i
CN1CC=C2C(C#N)=C(N)C(C#N)(C#N)[C@H](c3cccc(Cl)c3)C2C1 (stereo partly drawn),i,-36,?,i,20µM
CCOC(=O)/C(=N\Nc1ccccc1)S(=O)(=O)c1ccccc1,i,i,i,i,i
COc1ccc(OC2C(=O)N(c3ccc(F)cc3)C2c2ccc(OC)c(OC)c2)cc1 (stereo not drawn),i,i,i,i,i
O=C(NC1CC(=O)N(c2ccccc2)C1)c1ccc(S(=O)(=O)N2CCCC2)cc1 (stereo not drawn),i,nt,i,nt,i
O=C(N/N=C\c1ccccc1O)c1ccccc1O,i,i,i,i,i
SMILES,Tau fluor cs,FBPA coupling cs,Tau fibril FP,Sfp PPTase inh,Tau fibril ThT
COc1ccc(C(=O)N2CCN(c3nc4c(OC)cccc4s3)CC2)cc1OC,i,nt,i,nt,i
COc1ccc(OC)c(CNc2ncnc3onc(-c4ccc(Cl)cc4)c23)c1,i,nt,i,nt,i
Cc1ccc(NCC(O)C(O)C(O)CO)cc1C (stereo not drawn),i,i,i,i,i
Cn1c(=O)c(C#N)c(-c2ccc(F)cc2)c2cc(C(=O)c3cc(Cl)cc(Cl)c3O)cnc21,i,i,i,45µM,14µM
O=C1c2ccccc2C(=O)C1c1ccc(Cl)cc1,nt,nt,nt,i,nt
COC(=O)C1=C(O)/C(=C\c2ccc(OCC(=O)Nc3ccccc3)cc2)N=C1C,nt,nt,nt,i,nt
Nc1c(C(=O)Nc2cccc(Cl)c2Cl)sc2nc(-c3cccnc3)ccc12,i,i,i,i,?
CC(=O)OC[C@@H]1O[C@H](C/C=N\O[C@@H](C)c2cn([C@H](CO)Cc3ccccc3)nn2)C=C[C@@H]1OC(C)=O,i[11.6 µM],i,i[11.6 µM],i,i[11.5 µM]
COc1cc(NC(=O)N2CCC3(CC2)Nc2cc(F)ccc2-n2cccc23)cc(OC)c1OC,13µM[quencher],nt,?,nt,i
Cc1nc(SCc2cccc(F)c2)c2oc3ccccc3c2n1,i,i,i,39.8µM,?
CC(=O)N[C@@H](CCC(=O)O)C(=O)O,nt,nt,nt,i,nt
O=C(CSc1nc(-c2cccc(F)c2)[nH]c1-c1ccccc1)Nc1ccc2c(c1)OCCO2,11µM[quencher],nt,?,nt,?
O=C(CSc1nnc(SCc2ccccc2)s1)N/N=C/c1c[nH]c2ccccc12,?,i,i,?,i
Cc1cccc(CNc2ncncc2-c2ccccc2Cl)c1,nt,i,nt,i,nt
O=C(CSc1nnc(-c2ccncc2)n1Cc1ccco1)Nc1ccccc1Cl,i,i,i,45µM,i
Cc1ccc(C2C(C(=O)c3cc4ccccc4o3)=C(O)C(=O)N2CCN2CCOCC2)cc1 (stereo not drawn),nt,nt,nt,i,nt
CN1C(=O)c2c(sc3c2CCCC3)NC1c1ccccc1O (stereo not drawn),?,i,i,39.8µM,?
CCc1cccc(NC(=O)c2cc3c(=O)n(Cc4ccc(OC)cc4)ccc3nc2C)c1,i,nt,i,nt,i
CCOc1ccccc1NC(=O)CSc1nnc2[nH]c(=O)cc(-c3ccccc3)n12,i,nt,i,nt,?
CCOC(=O)c1c(NC(=O)Cn2c(C)nc3ccccc32)sc2c1CCC2,i,i,i,i,i
N[C@H](CO)Cc1cnc[nH]1,i,i,i,i,i
CC1=C(C(=O)O)N2C(=O)[C@@H](NC(=O)C(N)C3=CCC=CC3)[C@H]2SC1 (stereo partly drawn),i,nt,?,nt,?
CC(C)(C)C(=O)[C@@H]1[C@@H]2C(=O)N(C3CCCCC3)C(=O)[C@@H]2[C@H]2c3ccccc3C=CN12,?,i,?,i,32µM
CC1OC(OC2C(OC3C(O[C@H]4CC[C@]5(C)C6C=C[C@]78OC[C@@]9(CC[C@@H](C)[C@H](C)C97)[C@H](O)C[C@@]8(C)[C@]6(C)CC[C@H]5C4(C)C)OC(C)C(O)C3O)OC(CO)C(O)C2O)C(O)C(O)C1O (stereo partly drawn),i,i,i,79µM,i
Cc1cnc(SCCc2ccncc2)nc1C,i,i,i,11µM,?
Cc1cc2cc(CNC(=O)c3cc4ccccc4o3)ccc2n1C,i,i,i,i,?
